From PubChem BioAssay (NCI)
Several values for one entry are separate records, joined by “and”; a condition that tells them apart may be missing. Equal entries are not always repeated. This is part of a sample that, as a whole, favours compounds with a hit. Of some 83,000 tested, about 20% had one in any assay.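 The endpoint reported here, percent growth, reads 100 for growth as untreated, 0 for no net growth and -100 for all cells dead.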 Activity calls are given as the source filed them. The calls were made as follows: active = growth percent below 10; inactive = the rest.

Assays:
Experiment in all cases: NCI-60 one-dose screen, 48 h (100 = growth as untreated, 0 = no growth, -100 = all killed)
Conditions in all cases: 10 µM unless noted
SR leukemia = test system: SR leukemia
RPMI-8226 leukemia = test system: RPMI-8226 leukemia
OVCAR-8 ovarian = test system: OVCAR-8 ovarian
OVCAR-5 ovarian = test system: OVCAR-5 ovarian
OVCAR-4 ovarian = test system: OVCAR-4 ovarian
SK-OV-3 ovarian = test system: SK-OV-3 ovarian
IGROV1 ovarian = test system: IGROV1 ovarian
OVCAR-3 ovarian = test system: OVCAR-3 ovarian
HS 578T breast = test system: HS 578T breast
NCI/ADR-RES ovarian = test system: NCI/ADR-RES ovarian

| SMILES | growth (SR leukemia) | growth (RPMI-8226 leukemia) | growth (OVCAR-8 ovarian) | growth (OVCAR-5 ovarian) | growth (OVCAR-4 ovarian) | growth (SK-OV-3 ovarian) | growth (IGROV1 ovarian) | growth (OVCAR-3 ovarian) | growth (HS 578T breast) | growth (NCI/ADR-RES ovarian) |
| --- | --- | --- | --- | --- | --- | --- | --- | --- | --- | --- |
| COc1cc(NS(=O)(=O)C(C)C)cc(-c2cc(-c3ccc(N4CCNCC4)cc3)cnc2N)c1 | 54.1% (inactive) | 80% (inactive) | 96.6% (inactive) | 73.2% (inactive) | 95.9% (inactive) | 96.9% (inactive) | 36.9% (inactive) | 90.8% (inactive) | 65.4% (inactive) | 111% (inactive) |
| C#CCOc1cccc(Nc2ncc3ncn(C4CCN(C(=O)CCl)C4)c3n2)c1 (stereo not given) | -1.16% [6.25 µM] (active) | 44.1% [6.25 µM] (inactive) | 51.7% [6.25 µM] (inactive) | 53.3% [6.25 µM] (inactive) | 36.3% [6.25 µM] (inactive) | 73.4% [6.25 µM] (inactive) | 1% [6.25 µM] (active) | -6.2% [6.25 µM] (active) | 82.2% [6.25 µM] (inactive) | 78% [6.25 µM] (inactive) |
| Cc1cc2nc(C(Cl)Cl)nc(-c3ccc(Cl)cc3)n2n1 | 9.87% (active) | -7.69% (active) | 12.8% (inactive) | -0.203% (active) | -19.6% (active) | -6.97% (active) | 5.11% (active) | -26.6% (active) | -32% (active) | -6.58% (active) |
| C=C(CNCCO)[C@@H]1CC[C@]2(CO)CC[C@]3(C)[C@H](CC[C@@H]4[C@@]5(C)CCC(NCCc6ccc(O)cc6)C(C)(C)[C@@H]5CC[C@]43C)[C@@H]12 (stereo not given in full) | -50.6% (active) | -51.3% (active) | -76.8% (active) | 0.392% (active) | -27.1% (active) | -73.2% (active) | -61.5% (active) | -64.3% (active) | -55.9% (active) | 33.4% (inactive) |
| Cc1cccc(Cc2cnc(NC(=O)CCCOc3ccc(Cl)cc3)s2)c1 | 18.4% (inactive) | 22.9% (inactive) | 37.6% (inactive) | 36.2% (inactive) | 31.3% (inactive) | 36.4% (inactive) | 39.1% (inactive) | 7.26% (active) | 21.4% (inactive) | 32.3% (inactive) |
| CCCCCCCCN(CCCCCCCC)CC(O)c1cc(Cl)ccc1OC (stereo not given) | 14.5% (inactive) | 41.5% (inactive) | 87.9% (inactive) | 72.6% (inactive) | 66.9% (inactive) | 78.1% (inactive) | 84.9% (inactive) | 91.9% (inactive) | 69.1% (inactive) | 82.6% (inactive) |
| c1ccc(Cc2cccc[n+]2C(c2ccccc2)c2ccccc2)cc1 | 32.4% (inactive) | 12.3% (inactive) | 57.2% (inactive) | 71.5% (inactive) | 28.2% (inactive) | 52.1% (inactive) | 62.3% (inactive) | 44.6% (inactive) | 90.6% (inactive) | 104% (inactive) |
| COc1ccc(-c2ccccc2)cc1-c1c(Nc2cc(Cl)cc(Cl)c2O)c(=O)c1=O | 23.2% (inactive) | 25.4% (inactive) | 12.3% (inactive) | 28.7% (inactive) | 16.8% (inactive) | -10.8% (active) | 31% (inactive) | 5.32% (active) | 3.42% (active) | 1.38% (active) |
| CC(=O)Nc1c(I)c(NC(C)=O)c(I)c(C(=O)O)c1I | 86.7% (inactive) and 80.5% (inactive) | 106% (inactive) and 112% (inactive) | 101% (inactive) and 96.3% (inactive) | 102% (inactive) and 108% (inactive) | 90.4% (inactive) | 105% (inactive) and 110% (inactive) | 108% (inactive) | 111% (inactive) and 116% (inactive) | 105% (inactive) and 171% (inactive) | 106% (inactive) and 109% (inactive) |
| O=c1cc(N/N=C/c2ccc(F)cc2)c2cc(Cl)ccc2[nH]1 | 4.1% (active) | -43.8% (active) | 93.6% (inactive) | 88.4% (inactive) | 92.9% (inactive) | 84.9% (inactive) | 107% (inactive) | 100% (inactive) | 121% (inactive) | 105% (inactive) |
| COc1nc(=O)n(C2C=CC(=O)O2)cc1F (stereo not given) | -19.8% (active) | 70.1% (inactive) | 46% (inactive) | 129% (inactive) | 71.3% (inactive) | 98.7% (inactive) | 116% (inactive) | 33.8% (inactive) | 94.4% (inactive) | 111% (inactive) |
| O=[N+]([O-])c1ccc(S(=O)Cc2ccccc2)c([N+](=O)[O-])c1 (stereo not given) | 1.64% (active) and -8.84% (active) | 72.8% (inactive) and 27.5% (inactive) | 45.8% (inactive) and 94.9% (inactive) | 82.4% (inactive) and 93.3% (inactive) | 59.7% (inactive) and 1.6% (active) | 104% (inactive) and 109% (inactive) | 89.9% (inactive) and 106% (inactive) | 13.9% (inactive) and -74.6% (active) | 118% (inactive) and 95.2% (inactive) | 90.9% (inactive) and 90.6% (inactive) |
